Compounds without any hit were thinned out: in the full panel of roughly 79,000, 15% have a hit. A number with no mark means an inactive call. The source made the active and inactive calls. Rule as the data show it: active = growth inhibition above about 70%; inactive = the rest.
Columns and labels:
[1] = NCI Yeast Anticancer Drug Screen. Data for the rad50 strain (AID 155);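 also: 0% = growth of vehicle-only cultures of the same strain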; conditions: S. cerevisiae rad50 strain growth inhibition, active compounds read high
Procedure, shortened: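 Vehicle-treated cultures provide the reference for the growth inhibition reported for compound-exposed, repair-deficient yeast.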

[2] = NCI Yeast Anticancer Drug Screen. Data for the mec2-1 strain (AID 157); conditions: S. cerevisiae mec2-1 strain, active compounds read high
Procedure, shortened: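 Strain: mec2-1 (DNA repair/cell cycle alteration). Compound exposure, then growth measured; inhibition expressed relative to vehicle.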

[3] = NCI Yeast Anticancer Drug Screen. Data for the sgs1 mgt1 strain (AID 161);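 also: 0% = growth of cultures given vehicle only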; conditions: S. cerevisiae sgs1 mgt1 strain, active compounds read high
Procedure, shortened: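 Test agents were incubated with a DNA-repair-mutant yeast strain. Growth was then read and compared against vehicle-treated controls.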

[4] = NCI Yeast Anticancer Drug Screen. Data for the cln2 rad14 strain (AID 165);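 also: 0% = growth equal to vehicle treated cultures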; conditions: S. cerevisiae cln2 rad14 strain, active compounds read high
Procedure, shortened: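 Compounds are applied to the cln2 rad14 yeast strain, and growth is then compared with that of vehicle-treated cultures to give inhibition.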

[5] = NCI Yeast Anticancer Drug Screen. Data for the bub3 strain (AID 167); conditions: S. cerevisiae bub3 mutant strain, active compounds read high
Procedure, shortened: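 Mutant yeast screening strain plus compound; vehicle-treated cultures serve as the 0% inhibition reference.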

[6] = NCI Yeast Anticancer Drug Screen. Data for the mlh1 rad18 strain (AID 175); conditions: S. cerevisiae mlh1 rad18 strain growth inhibition, active compounds read high
Procedure, shortened: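 Read-out is yeast growth inhibition, calculated against vehicle-only controls. The compound was applied to a strain engineered with DNA damage repair alterations.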

[7] = at 5.0 µM (retest, dose inferred, filed as 0.5)
[8] = at 50.0 µM (retest, dose inferred, filed as 5.0)

SMILES | growth inhibition [1, 7] | growth inhibition [1, 8] | growth inhibition ([1]; at 50.0 µM) | growth inhibition [2, 7] | growth inhibition [2, 8] | growth inhibition ([2]; at 50.0 µM) | growth inhibition [3, 7] | growth inhibition [3, 8] | growth inhibition ([3]; at 50.0 µM) | growth inhibition [4, 7] | growth inhibition [4, 8] | growth inhibition ([4]; at 50.0 µM) | growth inhibition [5, 7] | growth inhibition [5, 8] | growth inhibition ([5]; at 50.0 µM) | growth inhibition [6, 7] | growth inhibition [6, 8] | growth inhibition ([6]; at 50.0 µM)
C=CCSc1nc2ccccc2c(=O)n1Cc1ccco1 | 50% | 59% | -7.25% | 25% | 36% | -12.2% | 33% | 59% | 22.4% | 27% | 26% | -54.2% | 45% | 77% (active) | 19.4% | 43% | 64% | 46.5%
O=[N+]([O-])C1=Cc2ccccc2S(=O)(=O)CC1 | 6% | 93% (active) | 92.9% (active) | 14% | 93% (active) | 92.2% (active) | 14% | 95% (active) | 92.7% (active) | -8% | 83% (active) | 63.5% | -24% | 85% (active) | 90.5% (active) | 21% | 97% (active) | 97.9% (active)
CCN(C(C)=O)c1cnc(/C=N/NC(N)=S)c2ccccc12 | 13% | 47% | 66.6% | 11% | 47% | 76.9% (active) | 18% | 71% (active) | 28.9% | -13% | 57% | 61.3% | 21% | 71% (active) | 60.4% | 11% | 57% | 31.5%
CCOC(=O)C(=O)C1CCCCC1=O (configuration not stated) | 9% | 95% (active) | 98.5% (active) | 6% | 98% (active) | 98.8% (active) | 5% | 92% (active) | 98.8% (active) | 21% | 98% (active) | 98.8% (active) | 6% | 98% (active) | 97% (active) | 11% | 98% (active) | 98.8% (active)
Oc1cc(Cl)cc2cc(Cl)cnc12 | 99% (active) | 99% (active) | 86.6% (active) | 96% (active) | 98% (active) | 91.2% (active) | 98% (active) | 98% (active) | 84.8% (active) | 97% (active) | 96% (active) | 87.7% (active) | 98% (active) | 99% (active) | 87.8% (active) | 98% (active) | 99% (active) | 82.3% (active)
O=C(O)NCc1ccccc1 (tested in a mixture with another compound) | 11% | 94% (active) | 94% (active) | -12% | 40% | 14.8% | -5% | 74% (active) | 36.1% | 5% | 98% (active) | 60% | 23% | 98% (active) | 87.5% (active) | 3% | 80% (active) | 88% (active)
CCCCCCCCCCCC(=O)C(=O)c1ccc(O)cc1O | 52% | 88% (active) | 93.8% (active) | 87% (active) | 93% (active) | 97.3% (active) | 91% (active) | 92% (active) | 96.4% (active) | 25% | 84% (active) | 95.5% (active) | 45% | 90% (active) | 95.8% (active) | 87% (active) | 92% (active) | 96.7% (active)
CCCCC(C)(C)OC(=O)Nc1ccc(Br)cc1 | 0% | 95% (active) | 96.3% (active) | -14% | 94% (active) | 86.2% (active) | -8% | 95% (active) | 97.8% (active) | 43% | 96% (active) | 84.2% (active) | -8% | 93% (active) | 35.5% | -2% | 96% (active) | 97.4% (active)
CCCCCN(CCCCC)CCNc1ccc(C)c2sc3ccccc3c(=O)c12 | 2% | 96% (active) | 98.6% (active) | 7% | 97% (active) | 97.3% (active) | 17% | 97% (active) | 98.2% (active) | 5% | 93% (active) | 95.7% (active) | 7% | 97% (active) | 96.8% (active) | 9% | 97% (active) | 97% (active)
Nc1ccc(CCCCCc2ccc(N)cc2)cc1 | -3% | 80% (active) | 98.6% (active) | -9% | 99% (active) | 99% (active) | 10% | 96% (active) | 98.9% (active) | 1% | 54% | 98% (active) | -6% | 83% (active) | 98.7% (active) | -1% | 98% (active) | 98.7% (active)
Cc1cc(-c2ccccc2)c(C)c(-c2ccccc2)c1-c1ccccc1 | 5% | 4% | 74.6% (active) | 0% | -1% | 37.9% | 3% | 7% | 40% | -5% | 64% | 80.7% (active) | -13% | 13% | 57.4% | 1% | 16% | 60.8%
O=C(/C=C/c1cccc([N+](=O)[O-])c1)CCl | 1% | 98% (active) | 99.3% (active) | -20% | 99% (active) | 99.6% (active) | 13% | 99% (active) | 99.2% (active) | -22% | 98% (active) | 98.9% (active) | 14% | 98% (active) | 99.5% (active) | -32% | 98% (active) | 99.3% (active)
O=[N+]([O-])/C=C/c1c[nH]c2c1ccc1ccccc12 | 42% | 92% (active) | 84.4% (active) | 53% | 90% (active) | 84.7% (active) | 59% | 81% (active) | 94.2% (active) | 30% | 93% (active) | 89% (active) | 88% (active) | 95% (active) | 75.3% (active) | 55% | 94% (active) | 93.5% (active)
O=CC(I)=C(c1ccccc1)c1ccccc1 | 21% | 21% | 88.8% (active) | 13% | 13% | 92.3% (active) | 9% | 9% | 86.4% (active) | 4% | 4% | 89.8% (active) | -2% | -2% | 89.5% (active) | 21% | 21% | 86.3% (active)
S=c1sc2ccccc2n1CNc1ccccc1 | -2% | 14% | 64.9% | 0% | 7% | 68.1% | 2% | 53% | 72.2% (active) | -5% | -10% | -40.6% | -1% | 18% | 74.3% (active) | 5% | -11% | 69.3%
CCS(=O)(=O)c1ccc(NC(=O)OC2CCCCCCC2)cc1 | 5% | 89% (active) | 95.8% (active) | 16% | 86% (active) | 80.6% (active) | 11% | 74% (active) | 65.5% | -50% | 88% (active) | 88.8% (active) | 6% | -30% | 95.2% (active) | 6% | 90% (active) | 91.6% (active)
c1ccc2nc3ccccc3nc2c1 | -11% | 64% | 77.5% (active) | -3% | 36% | 41.2% | -5% | 16% | 28.4% | 2% | 36% | 41.8% | -1% | 45% | 33.1% | -11% | 65% | 75% (active)
CCC(C)OC(=O)c1cccc(C)c1 (configuration not stated) | 0% | 17% | 94.3% (active) | -2% | 5% | -6.8% | 1% | 7% | -5.05% | 1% | 6% | 38.5% | 2% | 23% | 6.95% | -3% | 12% | 2%
O=C(O)CC/C(=N\Nc1ccccc1)C(=O)O | 3% | 96% (active) | 97.2% (active) | -2% | 90% (active) | 98% (active) | -8% | 84% (active) | 97.4% (active) | 6% | 98% (active) | 97% (active) | 1% | 93% (active) | 97.3% (active) | 5% | 93% (active) | 97% (active)

— PubChem BioAssay (NCI)
